Outcome and AC50 data for 40 molecules are collected here from PubChem BioAssay (EPA / NIEHS).

Each structure is given as a SMILES string. Calls of active or inactive are those of the source. How the source made its calls: active means hit-call score of the fitted dose curve at least 0.9, where 1 is the maximum; inactive means score below 0.9.

As a reminder, the AC50 is the concentration at which the activity in the assay is half-maximal.

Read-out in the assay: Epidermal growth factor receptor (EGFR), EGFR (gene 1956)
Kind of assay: BSK_hDFCGF_EGFR: BioMAP Diversity Plus: hDFCGF Assay for Epidermal growth factor receptor (EGFR) Biomarker Activity (AID 2283057). The conditions noted are these: primary human foreskin fibroblasts; actives raise or lower the signal. The procedure: BSK_hDFCGF is a cell-based, multiplexed-readout assay that uses foreskin fibroblast, a human skin primary cell, with measurements taken at 24 hours after chemical dosing in a 96-well plate.BSK_hDFCGF_EGFR is an assay component measured in the BSK_hDFCGF assay. It measures EGFR antibody related to regulation of gene expression using ELISA technology.Data from the assay component BSK_hDFCGF_EGFR was analyzed into 1 assay endpoint. This assay endpoint, BSK_hDFCGF_EGFR, was analyzed with bidirectional fitting relative to DMSO as the negative control and baseline of activity. Using a type of binding reporter, gain or loss-of-signal activity can be used to understand changes in the signaling as they relate to the gene EGFR. Furthermore, this assay endpoint can be referred to as a primary readout, because this assay has produced multiple assay endpoints where this one serves a signaling function. To generalize the intended target to other relatable targets, this assay endpoint is annotated to the kinase intended target family, where the subfamily is receptor tyrosine kinase.
The levels of cell surface (or secreted, indicated by the prefix "s") biomarker endpoints were measured by ELISA. Overt cytotoxicity to cells in confluent adherent cultures (all systems other than the BT system) was assessed by measuring total protein levels using sulforhodamine B (SRB) staining in parallel cultures at the time of biomarker measurements, indicated as SRB endpoints. For proliferation assays for adherent cell types, individual cell types are cultured at sub-confluence and relative cell numbers quantified by SRB staining at time points optimized for each system (48 h: 3C and CASM3C systems; 72 h: BT and HDF3CGF systems; 96 h: SAg system). SRB was performed by staining cells with 0.1% SRB after fixation with 10% TCA and reading wells at 560 nm.Viability and proliferation of PBMC (T cells) was quantified by Alamar Blue reduction for the SAg and BT systems. For PBMC viability (referred to as PBMC Cytotoxicity within the assay endpoint names), cells were plated (75,000/well in a 96-well plate) and then chemical samples added for 1 h before addition of activators, SEB and TSST-1 (20 ng/mL final concentration each). Cells were incubated for 90 h. Then, Alamar Blue (20 uL/well) (Invitrogen, Cat DAL1100) was added for 6 h, and the plates were read with a fluorescence microplate reader at 546/580 nm (excitation/emission). For PBMC proliferation, cells were plated and activated as above but incubated for only 16 h prior to addition of Alamar Blue. Plates were read after 6 h.
`CC1(C)[C@H](C(=O)O[C@H](C#N)c2cccc(Oc3ccccc3)c2)[C@@H]1/C=C(\Cl)C(F)(F)F`: the result was inactive. Still for that read-out and setting: the value for `Oc1c(Cl)cc(Cl)cc1Cl` was “inactive”; that for `Cc1cc(C(C)(C)c2ccc(O)c(C)c2)ccc1O` was “inactive”. With `Nc1c(Oc2ccccc2)cc(O)c2c1C(=O)c1ccccc1C2=O`, the result was inactive.

As to `CCCCCCCCCCCCc1cccc(S(=O)(=O)O)c1`, the AC50 is 11.8 µM (active).

Consider `N#CCCC(Br)(C#N)CBr` (stereo not given), for which the result was inactive.

Regarding `CC(C)(C)c1ccccc1O`, the outcome was inactive. As to `CCOC(=O)CC(=O)CCl`, the outcome was inactive. For `[Cl][Sn]([c]1ccccc1)([c]1ccccc1)[c]1ccccc1`, the outcome was inactive. On to `OCCCCO`, for which the result was inactive. As for `O=C(Cc1ccccc1)OCCc1ccccc1`, the outcome was inactive. `Nc1ccc(N)cc1`: the outcome was inactive. Still for that read-out and setting: the value for `CC(C=O)Cc1ccc2c(c1)OCO2` (stereo not given) was “inactive”; that for `Clc1cccc(Cl)c1Cl` was “inactive”; that for `Oc1cc(Cl)c(Cl)cc1Cl` was “inactive”. `O=S(=O)(C(Cl)(Cl)Cl)C(Cl)(Cl)Cl`: the AC50 was 1.55 µM (active). In the case of `CC(C)(C)c1cc([N+](=O)[O-])cc(C(C)(C)C)c1O`, the result was inactive. For the molecule `O=C(O)COc1cc(Cl)c(Cl)cc1Cl`, the outcome was inactive.

Take `Oc1c(Br)cc(Br)cc1Br`: the result was inactive.

For `N#Cc1cccnc1`, the result was inactive. `Oc1ccc(Cc2ccc(O)cc2)cc1`: the outcome was inactive. Take `Clc1cccc(Cl)c1`: the outcome was inactive. As to `Cc1ccc(OP(=O)(Oc2ccc(C)cc2C)Oc2ccc(C)cc2C)c(C)c1`, the AC50 was 3.88 µM (active).

With `COCC(=O)N(c1c(C)cccc1C)[C@H](C)C(=O)OC`, the outcome was inactive. Turning to `CCOC(=O)C(SP(=S)(OC)OC)c1ccccc1` (stereo not given), the result was inactive. Regarding `CC(C)=CC1C(C(=O)OCc2cccc(Oc3ccccc3)c2)C1(C)C` (stereo not given), the outcome was inactive. `CCCCN(CCCC)C(=S)[S-].CCCCN(CCCC)C(=S)[S-].[Ni+2]`: the result was inactive. Same read-out and setting: the value for `CCOP(=S)(OCC)OP(=S)(OCC)OCC` was “inactive”; that for `Cc1cc(Cl)ccc1N` was “inactive”; that for `COc1ccccc1N` was “inactive”. On to `O=C(N[C@H]1CN2CCC1CC2)c1ccc2c(c1)OCCO2`, for which the outcome was inactive. `O=c1oc2ccccc2c(O)c1C(CC(O)c1ccc(-c2ccc(Br)cc2)cc1)c1ccccc1` (stereo not given): the AC50 was 4.73 µM (active). In the case of `Cc1cc(C)cc(C)c1`, the result was inactive. Consider `Cc1c([N+](=O)[O-])c(C)c([N+](=O)[O-])c(C(C)(C)C)c1[N+](=O)[O-]`, for which the outcome was inactive.

Turning to `OC(Cc1ccccc1Cl)(Cn1[nH]cnc1=S)C1(Cl)CC1` (stereo not given), the result was inactive. Same read-out and setting: next, `Cc1cc(Cl)ccc1OC(C)C(=O)O` (stereo not given): “inactive”. For `CCOP(=O)(OCC)OC(=CCl)c1ccc(Cl)cc1Cl`, the outcome was inactive. Still for that read-out and setting: the value for `CCOP(=S)(OCC)SCS(=O)(=O)C(C)(C)C` was “inactive”; that for `C=CC(Cl)CCl` (stereo not given) was “inactive”. Same read-out and setting: next, `CCCCOC(=O)COC(=O)c1ccccc1C(=O)OCCCC`: “inactive”.
